In all, about 9,900 sequences were measured (“r (bound/input frequency ratio)”: median about 0.7, highest 2% from about 6.5 on). For the sample, the highest values were picked, then their nearest neighbours and some sequences at random.
B1: ENSMUSG00000061578.522|Ksr2 (ssRNA)
RNA: GGGAGUUCUACAGUCCGACGAUCGCUUCGAUAUCCGCAUGCUAGGAGCUCUUGCCUAACACACACCAAGCCCCAAGUUCCAUCCCCAGUCCCACACAAACCAGAUAUGAUGGUGUGUGCCUAUGUCCCCCACACACGAGAGAGCUGGAGGCAGGAGGAUCAGAAGUUCAGGGCCAUCCUUAAUCAUACAGUGAGCUUGAGAGCAACCUGGGCUACAUGUGACCCUAAUAACUUUUGUAAAUUCAGCACACUUGGCACCUCACACUCCAUGUCCAUAUACUGCAUGUGCCACACACACACACACCUCUUGCGGUCGCACUAGUGUGGAAUUCUCGGGUGUCAAGG
B2: ENSMUSG00000028439.215|Fam219a (ssRNA)
RNA: GGGAGUUCUACAGUCCGACGAUCGCUUCGAUAUCCGCAUGCUAACCUGGGUUCUGGUCCCAGCCUCGGCAUUCUCCCUGAGCUCCUAAGCAAUUCCCAGGCUUCUCUAGGGCUUCAGUUCUCACAACUGGAAAAUAAAGAGUAGCUGACAUCACCGACAGAGUCUUUUCAUACCAGAAGGAAUUUCUUCACAGGAGUUUCUGCAAAAGACUAUGACAUCUGUGUGUCUGUGGUCUCACGAGGUACCUGGAGGUGUAUGUGCACGGACAUGGGAAGUACGUGAAGAUUUAUUUCGGGAAAAGUGCUCUUGCGGUCGCACUAGUGUGGAAUUCUCGGGUGUCAAGG
B3: ENSMUSG00000022095.99|Fam160b2 (ssRNA)
RNA: GGGAGUUCUACAGUCCGACGAUCGCUUCGAUAUCCGCAUGCUAGCCCCCUCUUCCUGCUCUACCCUCCUGGAGGCUGUUGCAAAAUUCCCAACUGCCUCCUGGCAGAGGCCCAAAGUAUGCUCUGCGCCCAGGCGGGGGCAGCUGCUAACAAGAGCCCUGGCGCAGCUGCAGCCAGGGCAGGCGAGAGCCUUGGAGCUGGGUGCCAGGCUCCAGCUCCAGCUCCAGCUGGUUCCUCUCUGGCGCCUUCUGAACCCGUCUCAGCAAGUCCGAAACACCUGGGCAGAGAGGUCAUUGACCAGGGACUCUUGCGGUCGCACUAGUGUGGAAUUCUCGGGUGUCAAGG
B4: ENSMUSG00000031028.626|Tub (ssRNA)
RNA: GGGAGUUCUACAGUCCGACGAUCGCUUCGAUAUCCGCAUGCUAUUAGGGUAAAUGAAAGUUAGUCCUGGCUCUCAUCACCACCUUUCCUAGCUCAUCACUGUGCCUUCUUUCUUCCCUAAGAAAGACAAUGCACCCCUCUCUUCUGUUCUCCUGCCCCUUCGCCCCCACUGAGGUCCAGGUAGAGCAGAUGAGGCUGAAAUGUAGAGUGUUCUAUAGAGCAUCUCAGUAGCAUAGAAGGAGAAGCCCAGCUCCAACCUCCUGGACCCCAUACUGGUGACCAGCUUGGUGAGGACAGGCAAAAUCUCUUGCGGUCGCACUAGUGUGGAAUUCUCGGGUGUCAAGG
B5: ENSMUSG00000004113.212|Cacna1b (ssRNA)
RNA: GGGAGUUCUACAGUCCGACGAUCGCUUCGAUAUCCGCAUGCUAGCUCAGAGCAGCACGGGGGCUUGUGUCUUAGGGACAUUGACAGUGUCCAUCAGCAUGUCAGAGAAGCAGCUGUAGUGCCCGUGUUUCUCCCUGAGUCAUGGGUUCUGAAGAAGCCAGAGCGGCACAAUGCGUGCUUGCAUGAGGCACUUUCAGCCUUUUUAAAUCUGACUCUCAGGGAUGGGAUGCCUGCCAAGUAGGGUGUAAUCUCUGUUGUGUUUUUAAAACAACAACAACAAAAUAAAACAAAAAAAAAAAACCUACUCUUGCGGUCGCACUAGUGUGGAAUUCUCGGGUGUCAAGG
B6: ENSMUSG00000061578.1091|Ksr2|55:59 (ssRNA)
RNA: GGGAGUUCUACAGUCCGACGAUCGCUUCGAUAUCCGCAUGCUACAACCAUGAAAAUAGAGGUUUGUAAUGUACAGAAGGCUGGGGGAGCUUUCAGGGCACACGCCAGUUAUGUACAGAUGUGAAGCUGAGGUCUGAAGGAAAUGGAGGAAGUAGGAAGAUCAGACUGGUUGAAUUAGAAGUCUGUCACUCUAGGUGCUAAGUGACCUUGGACCCAGUCAGUUCUUGGAUUUCUGUUGUAGCCCAGGCUAGCCUCGAACCCUUGAUCCUCCUGUUCCUGGUAGAGAAACAGCCACUAAAUGGUGCUCUUGCGGUCGCACUAGUGUGGAAUUCUCGGGUGUCAAGG
B7: ENSMUSG00000004113.162|Cacna1b (ssRNA)
RNA: GGGAGUUCUACAGUCCGACGAUCGCUUCGAUAUCCGCAUGCUAGGUUUUCAGUCACAACACUUUCACUGUUUGUCAUUUCUAUGUAGUUGAUCUAGAAAAAGCAGAAAUCAAAACAGGAAAGGAAAUGUUUGUGUAACUUUAAAAAAAAAGUCAACAUGUAGGAAGGUCUCCAUUUUGCAUUGUUUCUGUGUCUUGUAUGCAAUGUUCCUGUAUGUUUCUACCCUGCCUGGGAUGUCCCCAAUGACCCUGGCUCCUCUGCUCAACCAAGUGCCUGAUCUCUGGCUCUGAGCAUCGUGGAUGAGCUCUUGCGGUCGCACUAGUGUGGAAUUCUCGGGUGUCAAGG
B8: ENSMUSG00000029636.179|Wasf3 (ssRNA)
RNA: GGGAGUUCUACAGUCCGACGAUCGCUUCGAUAUCCGCAUGCUACCCCUCCUGAAGCACAGCUCUCUUCUCUCCUGUUGUCGGCACAUUUUCAAUUUUAAAAAGUACCUCACAAGAUAAACUUGAUUCAGCCAGUUGCCCGGGCAGAGACCUGACUUCCCCUCUCCUGCCCUGAUCCUUUUUACCAAAUGGCGAUUCCAUAGUCCUGGCUGAGGCAGGGGCUCAAAGUCCAGUGUCUGCUUUGCAAUUCUGGAAGGACAGCUGCUUAUUUAAAUAAGUCUGUGAUAUCCGCAGGCUUGGGUUACCUCUUGCGGUCGCACUAGUGUGGAAUUCUCGGGUGUCAAGG
B9: ENSMUSG00000061578.745|Ksr2 (ssRNA)
RNA: GGGAGUUCUACAGUCCGACGAUCGCUUCGAUAUCCGCAUGCUACAUCUCUGGCUCUUUGUUUCCACUCUGGCCCAAGUUUGAGUCUCCAUAUGGGCCCUUCCUGUCCUCAUGCCCUGCCUGUCUUCAUUCCACCCAUCCACCCUCCUAAGGAUUGGUCUUGUUCCGAGAGUGAUCCUGGUAACGCCAAGCCUCCCUCUGCCCCUGUGUUGGCUUCUGUGACGGACUACCACACACCAAGAGGUUUUUCACAGUGAAGAUGUAUGCUCUCACCAUCCUACAGAUGCAAAGACCAAACACAAAGUCUCUUGCGGUCGCACUAGUGUGGAAUUCUCGGGUGUCAAGG

Each binder was assayed against TDP-43 (Homo sapiens, UniProt Q13148 1-414) (assay: RNA Bind-n-Seq with designed 260-mer pool; 25 mM Tris-HCl, 150 mM KCl, 3 mM MgCl2, BSA (printed 500 mg/mL), 20 units/mL SUPERase IN; pH not stated; 500 nM RNA pool, 1 h, 4 C; TDP-43 5, 50, 500 nM; high values mean tight binding). Conditions: protein: recombinant; tags: SBP (GST cleaved off with PreScission; pGEX-GST-SBP).
Chain of TDP-43 (Q13148 whole entry): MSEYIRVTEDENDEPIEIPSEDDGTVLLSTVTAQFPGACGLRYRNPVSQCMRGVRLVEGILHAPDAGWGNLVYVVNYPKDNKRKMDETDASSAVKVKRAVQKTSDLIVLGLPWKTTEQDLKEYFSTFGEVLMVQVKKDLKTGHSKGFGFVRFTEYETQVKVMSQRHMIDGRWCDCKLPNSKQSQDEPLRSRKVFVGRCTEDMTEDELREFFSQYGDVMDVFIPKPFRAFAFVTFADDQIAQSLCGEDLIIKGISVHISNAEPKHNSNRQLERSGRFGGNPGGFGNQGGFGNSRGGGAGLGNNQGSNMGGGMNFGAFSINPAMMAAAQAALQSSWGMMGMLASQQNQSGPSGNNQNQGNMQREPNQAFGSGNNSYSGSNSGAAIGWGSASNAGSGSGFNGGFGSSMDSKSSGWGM
How it was run: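 Recombinant SBP-tagged TDP-43 at 5, 50 or 500 nM was captured on streptavidin beads, then incubated 1 h at 4 °C with 500 nM of an in vitro-transcribed 260-nt 3′ UTR oligo pool in 25 mM Tris-HCl, 150 mM KCl, 3 mM MgCl2, BSA and SUPERase IN. Bound RNA was washed, eluted with biotin, reverse transcribed, PCR-amplified and sequenced. Binding is R, each oligo's mapped-read-normalized abundance in the bound sample divided by its abundance in input. Duplicates used two independent protein batches.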
B1 was tested, and the binding signal was 2.82 R (bound/input frequency ratio).
With B2 the binding signal was 1.67 R (bound/input frequency ratio).
For B3, the binding signal was 0.917 R (bound/input frequency ratio).
For B4, the binding signal was 0.915 R (bound/input frequency ratio).
With B5 the binding signal was 0.697 R (bound/input frequency ratio).
B6 was tested, and the binding signal was 0.848 R (bound/input frequency ratio).
For B7, the binding signal was 1.13 R (bound/input frequency ratio).
In the case of B8, the binding signal is reported as 0.495 R (bound/input frequency ratio).
In the case of B9, the binding signal is reported as 1.1 R (bound/input frequency ratio).

— PMC12864922, “TDP-43 directly inhibits mRNA accumulation in neurites through modulation of mRNA stability”
